Data from PubChem BioAssay (NCI).
Where “and” joins values, the source holds several entries; their conditions need not be identical. Identical values can stand only once. Compounds without any hit were thinned out: in the full panel of roughly 83,000, 20% have a hit.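 Each cell line was grown in a 96-well plate and treated with one concentration of compound for 48 hours. Values below 10 were considered active.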 Calls of active or inactive are those of the source.

tested on: MCF7 breast; assay: NCI-60 one-dose screen, 48 h (100 = growth as untreated, 0 = no growth, -100 = all killed); settings: 0.0025 µM
Procedure: Growth inhibition of the MCF7 human tumor cell line is measured as a screen for anti-cancer activity. Cells are grown in 96 well plates and exposed to the test compound for 48 hours. Compounds are tested at a single concentration, which is 10^-5 M for most compounds. The reported endpoint is percent growth (GI% or GIPRCNT), where numbers from 0 - 100% represent growth inhibition, and numbers from -100% - 0 represent cell death. For example, a value of 40 represents 60% growth inhibition. A value of 0 means no net growth occurred over the course of the experiment. A value of -40 indicates 40% of cells at the beginning of the experiment died by the end of the experiment. A value of -100 means all cells are dead at the end of the experiment.
NCI-60 Human Tumor Cell Lines Screen was performed using the standard one-dose NCI protocol, which is described in more detail at https://dtp.cancer.gov/discovery_development/nci-60/default.htm.
Compounds with GIPRCNT values below 10 were considered active. Activity score was based on GIPRCNT using the following formula: […]
Score is 0 for GIPRCNT values of 100 or above, 50 for GIPRCNT values of 0, and 100 for GIPRCNT values of -100.

Row | Compound | growth
1 | COc1cccc2c1C(=O)c1c(O)c3c(c(O)c1C2=O)C[C@@](O)(C(=O)CO)C[C@@H]3OC1CC(N)C(O)C(C)O1 (stereo not given in full) | 71.4% (inactive)

same assay, conditions: 1 µM

Row | Compound | growth
2 | COc1cccc2c1C(=O)c1c(O)c3c(c(O)c1C2=O)C[C@@](O)(C(=O)CO)C[C@@H]3OC1CC(N)C(O)C(C)O1 (stereo not given in full) | 18.7% (inactive)

same assay, conditions: 2.5 µM

Row | Compound | growth
3 | COc1cccc2c1C(=O)c1c(O)c3c(c(O)c1C2=O)C[C@@](O)(C(=O)CO)C[C@@H]3OC1CC(N)C(O)C(C)O1 (stereo not given in full) | 7.74% (active)

same assay, conditions: 10 µM

Row | Compound | growth
4 | CN(C)C(=S)SC(=S)N(C)C | 35.3% (inactive) and 71.2% (inactive)
5 | CC[N+](CC)=c1ccc2nc3c(cc(N)c4ccccc43)oc-2c1 | -46.3% (active)
6 | CC1=CC(C)=Nc2ccc(Cl)cc2N1 | 101% (inactive)
7 | O=C(/C=C/c1ccccn1)c1ccccc1 | 15% (inactive)
8 | O=C(O)COc1ccc(OCC(=O)O)cc1 | 6.66% (active)
9 | COc1cccc2c1C(=O)c1c(O)c3c(c(O)c1C2=O)C[C@@](O)(C(=O)CO)C[C@@H]3OC1CC(N)C(O)C(C)O1 (stereo not given in full) | 3.37% (active)
10 | Clc1ccc(/C=C/c2ccccn2)c(Cl)c1 | 7.59% (active)
11 | COc1c(O)cc2oc3cc(O)c(CC=C(C)C)c(O)c3c(=O)c2c1CC=C(C)C | 16.8% (inactive)
12 | CCCCCCCCCCCC[N+](C)(C)Cc1ccccc1 | 15.1% (inactive)
13 | CCC(C)(C)c1cc(O)c(C(C)(C)CC)cc1O | 18.4% (inactive)
14 | O=c1ccn(C2CC(O)C(COC(c3ccccc3)(c3ccccc3)c3ccccc3)O2)c(=O)[nH]1 (stereo not given) | 79.2% (inactive)
15 | Nc1nc(=S)c2ncn(C3OC(CO)C(O)C3O)c2[nH]1 (stereo not given) | 123% (inactive) and 9.98% (active)
16 | O=C1C=C(O)c2ccccc2C1=O.[Ag] | 95.7% (inactive)
17 | NC(=O)SCC(=O)NNc1ccccc1 | 94.2% (inactive)
18 | NNc1ccc2ccccc2c1 | 74.8% (inactive) and 80.2% (inactive)
19 | O=C(C(=Cc1ccccc1)C(=O)c1ccccc1)c1ccccc1 | 25.1% (inactive) and 89.3% (inactive)
20 | COC(=O)C1=COC(C)C2C[n+]3ccc4c([nH]c5ccccc54)c3CC12 (stereo not given) | 96% (inactive) and 79.2% (inactive)
21 | O=[N+]([O-])C1=C(c2ccccc2)SC=C(c2ccccc2)S1 | 51.6% (inactive)

Row | Compound | growth
22 | CO[C@H](C(=O)[C@@H](O)[C@@H](C)O)[C@@H]1Cc2cc3cc(OC4CC(OC5CC(O)C(O)C(C)O5)C(O)C(C)O4)c(C)c(O)c3c(O)c2C(=O)[C@H]1OC1CC(OC2CC(OC3CC(C)(O)C(O)C(C)O3)C(O)C(C)O2)C(O)C(C)O1 (stereo not given in full) | -3.56% (active)
23 | CCCCCCCCCCSC(=N)N | 8.06% (active)
24 | Nc1c2ccccc2nc2ccccc12 | 2.34% (active) and 7.36% (active) and 9.98% (active)
25 | CCCCCC(C)c1ccc(O)c(C)c1 (stereo not given) | 92% (inactive)
26 | Nc1ccc2cc3ccc(N)cc3nc2c1 | 111% (inactive) and -21.7% (active)
27 | N=S(c1ccccc1[N+](=O)[O-])c1ccccc1[N+](=O)[O-] | -53.7% (active)
28 | O=C1NC(=O)c2cc([N+](=O)[O-])ccc21 | 107% (inactive)
29 | CS(=O)(=O)OC1CC(n2ccc(=O)[nH]c2=O)OC1COC(c1ccccc1)(c1ccccc1)c1ccccc1 (stereo not given) | 97.3% (inactive)
30 | COC1OCC(O)C(O)C1O (stereo not given) | 90.7% (inactive)
31 | O=C(Nc1ccc(C(=O)O)c(O)c1)c1ccccc1 | 102% (inactive) and 95.6% (inactive)
32 | Cc1cc(O)c(C(C)C)cc1Cl | 104% (inactive)
33 | CCN1/C(=C/C=C/C=C/c2sc3ccccc3[n+]2CC)Sc2ccccc21 | -44.2% (active)
34 | OC(CN1CCCC2CCCCC21)c1cc2ccccc2c2ccccc12 (stereo not given) | 7.24% (active)
35 | CC(=O)OCC(OC(C)=O)C(OC(C)=O)C(OC(C)=O)C(OC(C)=O)C(/C=N/Nc1ccccc1)=N/Nc1ccccc1 (stereo not given) | 44.1% (inactive)
36 | O=C(/C=C/c1cccnc1)c1ccccc1 | 26.1% (inactive)
37 | CCO/C=C1\SC(=S)N(c2cccc(O)c2)C1=O | 84.1% (inactive)
38 | NC1=C(Cl)C(=O)c2ccccc2C1=O | 48.3% (inactive)

same assay, conditions: 100 µM

Row | Compound | growth
39 | O=c1ccn(C2CC(O)C(COC(c3ccccc3)(c3ccccc3)c3ccccc3)O2)c(=O)[nH]1 (stereo not given) | 16.5% (inactive)
40 | COC(=O)C1=COC(C)C2C[n+]3ccc4c([nH]c5ccccc54)c3CC12 (stereo not given) | 28.2% (inactive) and 1% (active)
